Experimental data: PubChem BioAssay AID2599 (Sanford-Burnham Center for Chemical Genomics, 2010)
Hit rate of the full screen: of about 330,000 compounds, about 5,800 (1.8%) were called active.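 The calls were made as follows: active = inhibition above about 50% at the single tested dose (limit read from the data); inactive = the rest.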 This excerpt belongs to a sample that is enriched for actives.

These compounds were tested against Sentrin-specific protease 6 (Homo sapiens) (UniProt Q9GZR1) (assay: SENP6 protease inhibitors, primary screen, biochemical, luminescence, uHTS (AID 2599;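 also: plate controls were DMSO wells with enzyme for no effect and DMSO wells lacking enzyme for full effect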)). Conditions: Recombinant SENP6 catalytic domain, aminoluciferin luminescence; at 10 µM; hits give high values.
Sentrin-specific protease 6 (Homo sapiens), sequence (Q9GZR1 628-1112 limits assumed): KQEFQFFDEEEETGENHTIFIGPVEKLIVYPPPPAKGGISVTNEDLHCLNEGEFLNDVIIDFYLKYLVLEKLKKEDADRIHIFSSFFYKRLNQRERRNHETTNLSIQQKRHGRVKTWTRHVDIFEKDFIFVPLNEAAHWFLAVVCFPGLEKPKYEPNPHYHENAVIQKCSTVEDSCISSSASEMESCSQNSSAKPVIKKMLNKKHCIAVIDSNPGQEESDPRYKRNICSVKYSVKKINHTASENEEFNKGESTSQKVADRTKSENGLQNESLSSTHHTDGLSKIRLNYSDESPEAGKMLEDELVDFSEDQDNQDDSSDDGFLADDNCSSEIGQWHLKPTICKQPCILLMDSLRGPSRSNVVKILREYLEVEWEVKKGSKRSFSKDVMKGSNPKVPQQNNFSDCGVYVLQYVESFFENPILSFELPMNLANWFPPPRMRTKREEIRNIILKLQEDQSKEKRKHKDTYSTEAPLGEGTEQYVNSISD

| Compound | inhibition |
| --- | --- |
| COc1ccc(OC)c(C(c2nnnn2C(C)(C)C)N2CCc3ccccc3C2)c1 (stereo not given) | -3.29% (inactive) |
| CC(=O)N(C1=C(Cl)C(=O)c2ccccc2C1=O)c1ccc(C(=O)O)cc1 | 81.4% (active) |
| Cc1nc2nc(CSc3nc4ccccc4s3)cc(=O)n2[nH]1 | -34.9% (inactive) |
| CCn1cc(C(=O)OCC(=O)Nc2cccc(C)c2)c(=O)c2ccc(C)nc21 | -16.3% (inactive) |
| Nc1c(C(=O)OCC(=O)Nc2ccc(OC(F)F)cc2)[nH]c(=O)[nH]c1=O | 4.9% (inactive) |
| O=C(c1cccc(S(=O)(=O)Nc2ccccc2Cl)c1)N1CCN(C(=O)c2ccco2)CC1 | 0.095% (inactive) |
| CC1(C)CC(=O)C=C(NCCCN2CCCC2=O)C1 | 4.58% (inactive) |
| CN(C(=O)CSc1nncc2ccccc12)C1CCCCC1 | -34.7% (inactive) |
| Cc1cnc(NC(=O)C2CCCC2)s1 | 8.65% (inactive) |
| Cc1c(C(=O)NC(C)C2CC3CCC2C3)cccc1[N+](=O)[O-] (stereo not given) | -22.4% (inactive) |
| O=C1/C(=C/c2cccs2)CCc2ccccc21 | 94.5% (active) |
| COC(=O)C1=C(C(=O)OC)[C@@H]2N(C)c3ccccc3[C@@]23C[C@@H](C(=O)OC)N(C(C)=O)C3=N1 | 3.79% (inactive) |
| CSc1ccccc1NC(=O)c1cc(C2CC2)on1 | 52% (active) |
| O=C(OC1CCOC1=O)c1ccc(-c2nc3ccccc3s2)s1 (stereo not given) | 97.8% (active) |
| COc1ccc2c(c1OC)C(=O)OC2Nc1nc(-c2ccccc2)cs1 (stereo not given) | -5.84% (inactive) |
| COc1cc(SC)ccc1C(=O)NCCOc1ccccc1Cl | 13.4% (inactive) |
| COc1ccccc1N1CC(O)=C(c2nc3ccccc3s2)C1=N | -18.4% (inactive) |
| COc1ccc(C(=O)Nc2ccc(F)cc2F)cc1 | 76.1% (active) |
| CCOc1ccc(N/C=C/C(=O)c2ccccc2)cc1 | 94.4% (active) |
| CCOc1cc(/C=C2\SC(N3CCCC(C)C3)=NC2=O)ccc1O (stereo not given) | 11.9% (inactive) |
| COc1ccc(NC(=O)C2CCC(CNC(=O)[C@@H]3Cc4ccccc4CN3)CC2)cc1 (stereo not given in full) | -1.01% (inactive) |
| COCCNC(=O)CCCN1C(=O)c2ccccc2Sc2ncccc21 | -28.9% (inactive) |
| Cn1cccc1C(=O)OCC(=O)NCCc1ccccc1 | 2.46% (inactive) |
| S=c1[nH]nc(-c2cc(-c3ccccc3)n[nH]2)n1/N=C/c1c2ccccc2cc2ccccc12 | -3.75% (inactive) |
| COc1ccccc1CCC(=O)OCC(=O)N1CCN(S(=O)(=O)c2ccc(C)cc2C)CC1 | -9.38% (inactive) |

| Compound | inhibition |
| --- | --- |
| COc1cc(NC(=O)c2ccc3c(c2)OCO3)ccc1NC(=O)c1cccs1 | -45.6% (inactive) |
| O=C(Nc1ccccc1C(F)(F)F)c1cc(-c2ccc(O)cc2)on1 | 1.85% (inactive) |
| O=C(c1ccc2ccccc2n1)N1CCN(c2ccccc2Cl)CC1 | 5.78% (inactive) |
| Oc1ccc(Br)cc1C=Nc1ccc2[nH]ncc2c1 | 55.4% (active) |
| CC1COC2C(O1)N(S(C)(=O)=O)CCN2S(C)(=O)=O (stereo not given) | -1.6% (inactive) |
| Nc1ccc(N=Nc2ccccc2Cl)c(N)n1 | 81.2% (active) |
| Cc1cc(C)n2nc(C(=O)Nc3cccc(S(=O)(=O)N4CCOCC4)c3)nc2n1 | -2.51% (inactive) |
| COc1ccc(C2=Nc3cc(C)ccc3OC2)cc1 | 81.7% (active) |
| Cc1cc(C(=O)Nc2nnc(C3CC3)s2)c(C)s1 | 76.1% (active) |
| Fc1ccc2nc(N3CCCCC3)sc2c1 | 89.5% (active) |
| Cc1cc(C(=O)N2CCC(C(=O)O)CC2)c(C(F)(F)F)o1 | -4.3% (inactive) |
| COc1cccc(NC(=O)Cn2cnc3sc(C)c(S(=O)(=O)N4CCN(C)CC4)c3c2=O)c1 | 10.7% (inactive) |
| CC1(C)OC(=O)C(=CNC(CO)C(=O)O)C(=O)O1 (stereo not given) | -15.5% (inactive) |
| CCN(c1ccccc1)S(=O)(=O)c1cccc(C(=O)NCc2ccccc2CN2CCOCC2)c1 | -16.6% (inactive) |
| C[C@@H]1CN([C@@H](C)CO)C(=O)c2cccc(NS(=O)(=O)c3ccc(F)cc3)c2O[C@H]1CN(C)C(=O)NC1CCCCC1 | -9.28% (inactive) |
| COc1ccc(OCC(=O)NN2Cc3ccccc3C2=N)cc1 | -3.36% (inactive) |
| Cc1cc2c(=O)n(C)c(SCC(=O)c3cc4ccccc4o3)nc2s1 | 15.6% (inactive) |
| C[C@H](NC(=O)C1CC(=O)N(c2ccc3c(c2)OCCO3)C1)C(=O)N1CCC(C(=O)O)CC1 (stereo not given in full) | -10.8% (inactive) |
| Cc1ccc(NS(=O)(=O)c2c(C)[nH]c(C)c2C(=O)N2CCCCC2)c(C)c1 | -8.53% (inactive) |
| Nc1ccc2nn(-c3ccc(Cl)cc3)nc2c1 | 95% (active) |
| O=[N+]([O-])c1ccc2nc(-c3ccccn3)[nH]c2c1 | 55.5% (active) |
| Cc1cccc(NC(=O)Nc2ccc3c(c2)OCO3)n1 | -17.4% (inactive) |
| CCOC(=O)c1cc(C)sc1NC(=O)C1CCC1 | -29.2% (inactive) |
| O=c1c2ccccc2ncn1/N=C/c1ccccc1 | 85.3% (active) |
| Cc1nn(-c2ccccc2)c2[nH]c(C(F)(F)F)cc(=O)c12 | -1.92% (inactive) |

| Compound | inhibition |
| --- | --- |
| Cc1nc2ccccc2c(-c2ccccc2)c1C(=O)c1ccccc1 | -18.6% (inactive) |
| COc1ccc(C(=O)O/N=C(\N)c2ccccn2)cc1[N+](=O)[O-] | 13% (inactive) |
| COc1ccc(C2=NN(c3nc4ccccc4s3)C(=O)C2)cc1 | 2.49% (inactive) |
| CC(=NCc1ccco1)C1=C(O)c2ccccc2C1=O | 18.6% (inactive) |
| O=C(/C=C/c1cnc2ccccc2n1)NC1CCCCCC1 | -2.57% (inactive) |
| COc1ccc(N2C(=O)C(O)C2c2ccc(C)cc2)cc1 (stereo not given) | -8.14% (inactive) |
| CC(=O)n1c(C=Nc2ccccc2)c(O)c2ccccc21 | -2.55% (inactive) |
| COc1ccc(S(=O)(=O)N2CCOC23CCN(S(=O)(=O)c2ccc([N+](=O)[O-])cc2)CC3)cc1 | -0.227% (inactive) |
| O=C1CCC(=O)N1c1ccc(NCCc2ccccc2F)c([N+](=O)[O-])c1 | 11.8% (inactive) |
| CC(C)C(=O)Nc1cccc(C(=O)Nc2ccc3c(c2)OCO3)c1 | 33.6% (inactive) |
| COc1cccc(NC(=O)c2cc(S(=O)(=O)N3CCc4ccccc43)cn2C)c1 | 3.36% (inactive) |
| COc1ccccc1-c1nnc(-c2ccc(F)cc2)o1 | 40.7% (inactive) |
| C=CCN1CCN(C(=O)CCCc2ccccc2)CC1 | 0.31% (inactive) |
| CC(OC(=O)Cc1ccc(F)cc1)C(=O)N1CCc2ccccc21 (stereo not given) | 8.22% (inactive) |
| COc1c(Cl)cc(C(=O)Nc2ccc(Cl)cn2)cc1Cl | 23.4% (inactive) |
| Cc1ccc(C(=O)Nc2ccc3c(c2)OCCO3)cc1S(=O)(=O)N1CCOCC1 | 7.66% (inactive) |
| CCCCOc1ccc(-c2nnc(-c3ccco3)o2)cc1 | 67.2% (active) |
| Cc1cccc(-n2c(C)cc(/C=N\NC(=O)c3cccs3)c2C)c1 | -11.3% (inactive) |
| Cc1ccccc1NCC(=O)N/N=C\c1ccc([N+](=O)[O-])s1 | 44% (inactive) |
| Cc1cccc(NC(=O)Cc2ccc(Br)cc2)n1 | 16% (inactive) |
| COc1ccc2oc(C(=O)NCc3ccco3)c(C)c2c1 | -9.13% (inactive) |
| CCCCCCSc1ccc(-c2nc3ccc(Cl)cn3c2NCc2ccccc2)cc1 | -0.449% (inactive) |
| Cc1ccc(/C=N/NC(=S)Nc2cccc(S(=O)(=O)N(C)C)c2)o1 | -0.431% (inactive) |
| Cc1ccc(C23CC4CC(CC(C(=O)NCC(=O)O)(C4)C2)C3)cc1 | -30.4% (inactive) |
| c1ccc(-n2nnnc2NC2CCCCCC2)cc1 | -14.3% (inactive) |

| Compound | inhibition |
| --- | --- |
| COc1ccccc1NC(=O)CSc1nnc(-c2ccoc2C)n1CCc1ccccc1 | -3.86% (inactive) |
| O=C(CC(O)(C(F)(F)F)C(F)(F)F)Nc1ccc(Cl)c(Cl)c1 | 1.52% (inactive) |
| O=C(Nc1cccnc1Cl)c1cc(-c2ccccc2O)on1 | 17.2% (inactive) |
| CC(C)C(=O)NC(NC(=S)NC1CCS(=O)(=O)C1)C(Cl)(Cl)Cl (stereo not given) | -19.9% (inactive) |
| O=C(NCCCn1ccnc1)c1cc(-c2ccccc2)on1 | 13.4% (inactive) |
| O=C(NCc1cccnc1)c1cccc(-c2cc3ccccc3oc2=O)c1 | -7.83% (inactive) |
| COc1ccc(-c2csc(Nc3ccccn3)n2)cc1 | 81.9% (active) |
| COc1ccc(C2=NOC(COC(=O)c3ccc4ccccc4n3)C2)cc1 (stereo not given) | -7.77% (inactive) |
| CC(C)CCNC(=O)Cn1c(=O)oc2cc(S(=O)(=O)N3CC(C)CC(C)C3)ccc21 (stereo not given) | 2.44% (inactive) |
| CCc1nnc(NC(=O)CSc2nnnn2-c2cccc(C(C)=O)c2)s1 | -12.9% (inactive) |
| CN1C/C(=C/c2cccs2)C(=O)/C(=C\c2cccs2)C1 | 8.32% (inactive) |
| Cc1ccc(-n2ncc3c(Nc4cccc(C(=O)O)c4)ncnc32)cc1 | 97.4% (active) |
| O=C(NC1CCCCC1)c1cc(C2CC2)on1 | -14.8% (inactive) |
| CSCCC(NC(=O)c1ccco1)C(=O)NCCc1ccc(F)cc1 (stereo not given) | 5.31% (inactive) |
| Cc1nc(-c2ccc([N+](=O)[O-])cc2)c(-c2ccccc2)o1 | -20.8% (inactive) |
| O=C(Nc1ccccc1)c1cc2ccccc2[nH]1 | 86.2% (active) |
| Cc1cc2nc(-c3ccc(NC(=O)c4cccnc4)cc3)oc2cc1C | -15% (inactive) |
| O=C(c1ccco1)N1CCN(C(=O)c2cc(-c3ccccc3F)no2)CC1 | 4.97% (inactive) |
| Brc1ccccc1C1Nc2cccc3cccc(c23)N1 | 51.7% (active) |
| O=C1c2ccccc2NC(c2ccc(-c3cccc(Cl)c3)o2)N1O (stereo not given) | 2.11% (inactive) |
| CC(C)C(NS(=O)(=O)c1cccs1)C(=O)Nc1nc(C(C)(C)C)cs1 (stereo not given) | -11.7% (inactive) |
| CN1CCNC(=O)C1CC(=O)N1CC=C(c2ccc(F)cc2)CC1 (stereo not given) | 4.55% (inactive) |
| COc1ccc(-c2csc(Cc3nc(O)cs3)n2)cc1 | 25.6% (inactive) |
| COc1ccccc1N=C(C)C1=C(O)COC1=O | -35% (inactive) |
| Cc1csc(SCC(=O)Nc2sccc2C#N)n1 | 88.2% (active) |
